# Experimental data taken from article PMC7862700, “An all-to-all approach to the identification of sequence-specific readers for epigenetic DNA modifications on cytosine”.
# How the values were obtained:
# Experiment in all cases: DAPPL (digital affinity profiling via proximity ligation, sequencing); 10 mM Tris-HCl pH 7.5, 50 mM NaCl, 1 mM DTT, 4% glycerol, room temperature, 30 min; GST-TFs on glutathione beads, 16-mer random dsDNA library, 0.1% formaldehyde crosslink after washing; high values mean tight binding
# Conditions in all cases: protein: recombinant; tags: N-terminal GST; dsDNA, one strand shown
# FLI1 = target: T1, FLI1 (Homo sapiens, UniProt Q01543 1-452)
# T1 sequence: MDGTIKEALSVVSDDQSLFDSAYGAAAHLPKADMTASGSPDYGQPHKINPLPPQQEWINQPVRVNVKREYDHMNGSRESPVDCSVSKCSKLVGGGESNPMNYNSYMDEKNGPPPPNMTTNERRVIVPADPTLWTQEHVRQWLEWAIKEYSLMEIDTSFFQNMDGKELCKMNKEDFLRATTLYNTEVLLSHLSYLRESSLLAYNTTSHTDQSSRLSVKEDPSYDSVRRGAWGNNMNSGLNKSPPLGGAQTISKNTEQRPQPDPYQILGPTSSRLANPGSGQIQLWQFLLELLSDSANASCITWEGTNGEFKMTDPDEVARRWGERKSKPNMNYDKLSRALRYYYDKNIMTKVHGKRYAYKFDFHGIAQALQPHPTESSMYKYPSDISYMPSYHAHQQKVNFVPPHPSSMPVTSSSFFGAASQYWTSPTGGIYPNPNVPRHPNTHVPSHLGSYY
# Outline: (§1)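 Human transcription factors carrying a GST fusion were produced in yeast, bound to glutathione beads, tagged with DNA barcodes and pooled together with a tag-only sample. Each pool was held with 200 nmole of a random double-stranded 16-mer DNA library in Tris/NaCl/DTT/glycerol buffer for 30 min at room temperature, then washed, crosslinked in 0.1% formaldehyde, proximity-ligated with BsaI/T4 ligase (1 h, 37 °C), PCR-amplified and sequenced on an Illumina NextSeq500. Binding signal is the read frequency of each hexamer for a given factor divided by its frequency in the tag-only sample.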
# ELK1 = target: T2, ELK1 (Homo sapiens, UniProt P19419 1-428)
# T2 sequence: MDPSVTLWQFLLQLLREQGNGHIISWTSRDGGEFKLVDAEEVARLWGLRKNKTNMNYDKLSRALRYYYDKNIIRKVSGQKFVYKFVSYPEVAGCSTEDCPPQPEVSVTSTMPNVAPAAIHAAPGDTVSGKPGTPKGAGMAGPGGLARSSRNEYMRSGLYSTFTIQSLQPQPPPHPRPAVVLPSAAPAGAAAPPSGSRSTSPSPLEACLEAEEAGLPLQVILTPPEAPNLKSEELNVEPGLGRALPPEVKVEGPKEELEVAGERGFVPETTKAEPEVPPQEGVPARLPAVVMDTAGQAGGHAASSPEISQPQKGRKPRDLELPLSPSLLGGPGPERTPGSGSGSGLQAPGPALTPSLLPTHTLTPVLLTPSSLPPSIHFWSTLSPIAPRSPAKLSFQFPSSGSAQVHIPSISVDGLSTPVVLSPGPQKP
# Outline: as §1
# GABPA = target: T3, GABPA (Homo sapiens, UniProt Q06546 1-454)
# T3 sequence: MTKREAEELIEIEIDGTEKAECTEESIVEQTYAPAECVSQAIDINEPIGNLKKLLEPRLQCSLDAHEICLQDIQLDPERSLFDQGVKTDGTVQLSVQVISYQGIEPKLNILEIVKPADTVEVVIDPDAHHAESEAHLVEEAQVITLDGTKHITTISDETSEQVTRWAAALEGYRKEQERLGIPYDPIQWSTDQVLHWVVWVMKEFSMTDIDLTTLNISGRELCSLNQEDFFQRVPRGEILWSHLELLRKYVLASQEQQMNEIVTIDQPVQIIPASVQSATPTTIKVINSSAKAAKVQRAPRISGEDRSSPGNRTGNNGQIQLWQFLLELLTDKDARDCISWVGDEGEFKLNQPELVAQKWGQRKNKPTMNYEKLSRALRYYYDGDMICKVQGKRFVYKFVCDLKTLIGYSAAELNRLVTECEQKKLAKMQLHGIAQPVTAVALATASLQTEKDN
# Outline: as §1
# ERG = target: T4, ERG (Homo sapiens, UniProt P11308 1-479)
# T4 sequence: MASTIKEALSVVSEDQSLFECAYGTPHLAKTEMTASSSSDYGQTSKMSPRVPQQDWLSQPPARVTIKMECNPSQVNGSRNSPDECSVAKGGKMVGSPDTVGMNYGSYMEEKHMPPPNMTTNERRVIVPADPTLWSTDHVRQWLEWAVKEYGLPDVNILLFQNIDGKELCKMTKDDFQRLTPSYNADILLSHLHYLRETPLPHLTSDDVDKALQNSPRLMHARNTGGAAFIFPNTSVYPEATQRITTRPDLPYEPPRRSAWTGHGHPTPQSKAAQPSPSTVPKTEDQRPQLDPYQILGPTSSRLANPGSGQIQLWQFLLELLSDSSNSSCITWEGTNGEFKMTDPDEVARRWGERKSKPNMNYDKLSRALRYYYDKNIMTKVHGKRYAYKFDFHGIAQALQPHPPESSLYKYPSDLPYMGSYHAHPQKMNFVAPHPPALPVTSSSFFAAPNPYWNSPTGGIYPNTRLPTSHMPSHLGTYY
# Outline: as §1
# ELF1 = ELF1 (Homo sapiens, UniProt P32519 1-619)
# Sequence of ELF1 (P32519 whole entry): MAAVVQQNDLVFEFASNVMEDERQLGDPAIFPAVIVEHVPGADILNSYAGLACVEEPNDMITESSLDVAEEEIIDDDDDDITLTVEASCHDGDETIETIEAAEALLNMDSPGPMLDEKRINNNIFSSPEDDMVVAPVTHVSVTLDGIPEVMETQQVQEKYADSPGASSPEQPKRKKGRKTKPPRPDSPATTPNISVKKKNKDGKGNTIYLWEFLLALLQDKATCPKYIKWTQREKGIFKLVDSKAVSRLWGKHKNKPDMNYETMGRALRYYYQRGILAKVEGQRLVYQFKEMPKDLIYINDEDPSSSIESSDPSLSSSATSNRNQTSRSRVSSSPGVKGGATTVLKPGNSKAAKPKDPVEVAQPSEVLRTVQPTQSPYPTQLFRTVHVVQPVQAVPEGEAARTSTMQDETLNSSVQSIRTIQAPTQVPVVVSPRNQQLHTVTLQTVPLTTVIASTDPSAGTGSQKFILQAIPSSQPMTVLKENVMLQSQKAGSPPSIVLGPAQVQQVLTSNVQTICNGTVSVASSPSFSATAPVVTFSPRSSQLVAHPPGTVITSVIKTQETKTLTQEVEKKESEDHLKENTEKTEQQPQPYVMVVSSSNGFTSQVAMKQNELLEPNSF
# Outline: as §1
# EHF = target: T5, EHF (Homo sapiens, UniProt Q9NZC4 1-300)
# T5 sequence: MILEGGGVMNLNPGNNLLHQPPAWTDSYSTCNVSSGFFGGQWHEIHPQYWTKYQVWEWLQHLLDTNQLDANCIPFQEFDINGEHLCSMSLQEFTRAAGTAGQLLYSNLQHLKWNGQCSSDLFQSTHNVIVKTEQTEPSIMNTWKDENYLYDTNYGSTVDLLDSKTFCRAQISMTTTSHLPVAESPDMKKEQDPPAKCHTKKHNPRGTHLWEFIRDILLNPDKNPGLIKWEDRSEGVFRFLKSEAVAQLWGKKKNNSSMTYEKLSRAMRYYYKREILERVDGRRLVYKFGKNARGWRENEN
# Outline: as §1
# SPIB = SPIB (Homo sapiens, UniProt Q01892 1-262)
# Sequence of SPIB (Q01892 whole entry): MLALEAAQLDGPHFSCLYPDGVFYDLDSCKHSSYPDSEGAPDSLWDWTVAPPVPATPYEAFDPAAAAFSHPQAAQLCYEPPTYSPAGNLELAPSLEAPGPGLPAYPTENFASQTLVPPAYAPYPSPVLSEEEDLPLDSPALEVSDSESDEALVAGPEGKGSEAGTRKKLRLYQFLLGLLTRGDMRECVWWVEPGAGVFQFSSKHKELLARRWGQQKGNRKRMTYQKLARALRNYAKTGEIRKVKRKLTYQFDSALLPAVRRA
# Outline: as §1
# ELK3 = target: T6, ELK3 (Homo sapiens, UniProt P41970 1-407)
# T6 sequence: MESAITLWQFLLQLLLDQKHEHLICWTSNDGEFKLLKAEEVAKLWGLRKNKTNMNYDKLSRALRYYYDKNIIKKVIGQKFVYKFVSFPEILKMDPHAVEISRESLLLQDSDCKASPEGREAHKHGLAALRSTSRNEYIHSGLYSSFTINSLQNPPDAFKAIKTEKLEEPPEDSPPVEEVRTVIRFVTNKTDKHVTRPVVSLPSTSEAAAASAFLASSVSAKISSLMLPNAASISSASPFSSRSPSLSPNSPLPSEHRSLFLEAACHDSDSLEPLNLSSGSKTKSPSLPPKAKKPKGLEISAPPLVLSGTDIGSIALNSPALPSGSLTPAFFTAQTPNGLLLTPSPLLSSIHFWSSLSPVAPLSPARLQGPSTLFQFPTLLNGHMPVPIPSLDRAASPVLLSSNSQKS
# Outline: as §1
# ELK4 = target: T7, ELK4 (Homo sapiens, UniProt P28324-2 1-405)
# T7 sequence: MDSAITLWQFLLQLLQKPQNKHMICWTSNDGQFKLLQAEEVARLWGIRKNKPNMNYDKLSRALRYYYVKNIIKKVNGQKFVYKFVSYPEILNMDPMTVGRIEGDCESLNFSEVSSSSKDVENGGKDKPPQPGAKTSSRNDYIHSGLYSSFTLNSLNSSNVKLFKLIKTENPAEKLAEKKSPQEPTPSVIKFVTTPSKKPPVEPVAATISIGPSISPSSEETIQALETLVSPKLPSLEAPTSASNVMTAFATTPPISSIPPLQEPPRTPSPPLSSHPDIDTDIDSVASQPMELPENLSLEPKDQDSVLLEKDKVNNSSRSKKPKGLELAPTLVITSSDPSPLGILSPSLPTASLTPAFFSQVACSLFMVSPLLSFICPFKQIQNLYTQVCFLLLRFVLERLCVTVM
# Outline: as §1
# ETV2 = target: T8, ETV2 (Homo sapiens, UniProt O00321 1-342)
# T8 sequence: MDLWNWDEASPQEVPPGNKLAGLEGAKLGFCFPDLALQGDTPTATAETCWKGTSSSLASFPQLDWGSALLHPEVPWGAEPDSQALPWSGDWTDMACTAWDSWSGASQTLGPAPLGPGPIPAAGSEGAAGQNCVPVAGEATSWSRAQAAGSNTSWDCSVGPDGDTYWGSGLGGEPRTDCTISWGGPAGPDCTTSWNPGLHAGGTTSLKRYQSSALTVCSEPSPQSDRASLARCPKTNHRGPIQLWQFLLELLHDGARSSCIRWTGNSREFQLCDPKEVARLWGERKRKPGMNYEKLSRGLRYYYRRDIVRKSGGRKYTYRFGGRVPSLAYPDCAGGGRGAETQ
# Outline: as §1
# ETV3L = target: T9, ETV3L (Homo sapiens, UniProt Q6ZN32 1-361)
# T9 sequence: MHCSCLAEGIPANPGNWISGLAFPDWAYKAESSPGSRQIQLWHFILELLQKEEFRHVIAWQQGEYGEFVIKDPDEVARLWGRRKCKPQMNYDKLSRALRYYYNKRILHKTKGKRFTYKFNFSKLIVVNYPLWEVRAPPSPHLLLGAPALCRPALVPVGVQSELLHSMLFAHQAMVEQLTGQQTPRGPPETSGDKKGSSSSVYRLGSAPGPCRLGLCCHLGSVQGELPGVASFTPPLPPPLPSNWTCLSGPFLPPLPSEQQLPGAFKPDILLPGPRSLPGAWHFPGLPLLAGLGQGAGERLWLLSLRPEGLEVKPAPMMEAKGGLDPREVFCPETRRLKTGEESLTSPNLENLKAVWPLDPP
# Outline: as §1
# ETS2 = target: T10, ETS2 (Homo sapiens, UniProt P15036 1-469)
# T10 sequence: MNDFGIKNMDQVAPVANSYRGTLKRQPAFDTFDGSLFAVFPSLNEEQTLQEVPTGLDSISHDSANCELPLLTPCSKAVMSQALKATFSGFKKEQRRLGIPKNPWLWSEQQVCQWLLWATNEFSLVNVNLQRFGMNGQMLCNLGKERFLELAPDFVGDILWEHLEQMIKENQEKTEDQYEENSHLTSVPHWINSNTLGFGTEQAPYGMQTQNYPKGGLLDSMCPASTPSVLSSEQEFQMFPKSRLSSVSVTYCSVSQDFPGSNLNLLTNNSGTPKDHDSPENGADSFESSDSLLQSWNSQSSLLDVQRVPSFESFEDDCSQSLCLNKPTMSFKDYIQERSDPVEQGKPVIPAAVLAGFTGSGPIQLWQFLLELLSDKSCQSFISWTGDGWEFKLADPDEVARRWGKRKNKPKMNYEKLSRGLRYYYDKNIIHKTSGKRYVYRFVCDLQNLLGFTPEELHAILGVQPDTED
# Outline: as §1
# ETV7 = target: T11, ETV7 (Homo sapiens, UniProt Q9Y603 1-341)
# T11 sequence: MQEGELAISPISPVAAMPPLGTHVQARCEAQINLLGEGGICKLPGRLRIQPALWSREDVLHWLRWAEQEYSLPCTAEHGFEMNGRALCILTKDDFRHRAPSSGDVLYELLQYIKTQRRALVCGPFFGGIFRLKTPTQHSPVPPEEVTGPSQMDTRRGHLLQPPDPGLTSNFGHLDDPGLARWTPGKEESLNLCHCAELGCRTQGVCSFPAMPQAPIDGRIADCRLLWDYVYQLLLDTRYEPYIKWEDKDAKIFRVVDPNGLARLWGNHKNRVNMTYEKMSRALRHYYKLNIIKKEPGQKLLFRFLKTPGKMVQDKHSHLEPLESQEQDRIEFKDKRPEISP
# Outline: as §1
# ETV3 = target: T12, ETV3 (Homo sapiens, UniProt P41162-2 1-143)
# T12 sequence: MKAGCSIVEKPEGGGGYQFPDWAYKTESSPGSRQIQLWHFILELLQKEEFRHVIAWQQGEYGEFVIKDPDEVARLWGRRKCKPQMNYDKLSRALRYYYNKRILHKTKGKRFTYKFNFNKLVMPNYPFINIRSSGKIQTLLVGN
# Outline: as §1
sequence,measurement,setting,value
CAGCGC,binding signal,FLI1,"1.09 fold enrichment (6-mer frequency, TF over GST control)"
same,binding signal,ELK1,"1.03 fold enrichment (6-mer frequency, TF over GST control)"
same,binding signal,GABPA,"1.01 fold enrichment (6-mer frequency, TF over GST control)"
same,binding signal,ERG,"1.03 fold enrichment (6-mer frequency, TF over GST control)"
same,binding signal,ELF1,"1.08 fold enrichment (6-mer frequency, TF over GST control)"
same,binding signal,EHF,"1.01 fold enrichment (6-mer frequency, TF over GST control)"
same,binding signal,SPIB,"1.07 fold enrichment (6-mer frequency, TF over GST control)"
same,binding signal,ELK3,"1.06 fold enrichment (6-mer frequency, TF over GST control)"
same,binding signal,ELK4,"1.06 fold enrichment (6-mer frequency, TF over GST control)"
same,binding signal,ETV2,"1.07 fold enrichment (6-mer frequency, TF over GST control)"
same,binding signal,ETV3L,"1.09 fold enrichment (6-mer frequency, TF over GST control)"
same,binding signal,ETS2,"1.1 fold enrichment (6-mer frequency, TF over GST control)"
same,binding signal,ETV7,"1.02 fold enrichment (6-mer frequency, TF over GST control)"
same,binding signal,ETV3,"1 fold enrichment (6-mer frequency, TF over GST control)"
